Reference: PubChem BioAssay (Tox21)
Active and inactive are the calls of the source. The call rests on the fitted dose curve.

experiment: G protein-coupled receptor (GPCR) small molecule agonists, calcium flux assay: HEK293 wild type cell line counter screen (AID 1920065); conditions: HEK293 WT calcium flux, fluorescence, agonist mode; series mostly up to 57.6 µM; activation: at the top concentration
From the text: U.S. Tox21 Program National Center for Advancing Translational Sciences [NCATS] Division of Preclinical Innovation [DPI] U.S. Environmental Protection Agency [EPA] National Institutes of Environmental Health Sciences [NIEHS] National Toxicology Program [NTP] U.S. Food and Drug Administration [FDA] Assay overview: The increased intracellular calcium release that occurred upon G protein-coupled receptor (GPCR) activation led to the frequent use of calcium flux assays to detect GPCR activation. For the purpose of studying and screening compounds that may activate GPCR, receptor-overexpressing models were typically generated using Hek293 wild-type (WT) cells. In order to eliminate the compounds that may have induced calcium release for non-specific activation, a counter-assay utilizing calcium flux on Hek293 WT cells was performed. The data were formulated in order to serve as a control for any calcium flux detection utilizing Hek293 cells with either GPCR overexpression or gene modification. The procurement of Hek293 WT cells from ATCC. Fluorescence intensity can be utilized to determine the activation of the compound in a calcium flux assay. As a counter control, this cell line was utilized to screen the Tox21 10K compound library.
Assay Protocol Summary: Hek293 cells were dispensed at 1500cells/4uL/well in 1536-well black wall/clear bottom plates using a multidrop dispenser. After the assay plates were incubated at a 37 C/5% CO2 incubator for 18 hours, 4 uL of Calcium Dye Solution was added to each well. The plates were incubated at 37 C for 1 hour. For agonist mode, 23 nL of compounds dissolved in DMSO, positive control (ATP) or DMSO only was transferred to the assay plate by a pin tool station. The fluorescence intensity in the plates was measured using FDSS 7000EX kinetic plate reader with a filter set of Ex/Em=480/540 for 3 min at 1 sec intervals. Each test compound was measured at 15 concentrations and in triplicates.
On the % scale 0 is the no-effect control and ±100 the full control effect.

| Compound | activation |
| --- | --- |
| C[C@@H]1C[C@H]2[C@@H]3CCC4=CC(=O)C=C[C@]4(C)[C@@]3(F)[C@@H](O)C[C@]2(C)[C@@]1(O)C(=O)CO | 0.351% (inactive) |
| COC(=O)CCCC(=O)O | 0.577% (inactive) |
| O=C(O)c1ccccc1NCCc1ccccc1 | -0.301% [at 26.5 µM] (inactive) |
| CN1CCN(C2=Nc3cc(F)ccc3Cc3ccccc32)CC1 | 0.538% [at 26.5 µM] (inactive) |
| NS(=O)(=O)Cc1noc2ccccc12 | -0.0114% [at 26.5 µM] (inactive) |
| COc1cc2c(cc1N)oc1ccccc12 | -1.1% (inactive) |
| CC(Oc1cc(Cl)ccc1Cl)C(=O)O (stereo not given) | -0.893% (inactive) |
| C[n+]1cc2c3c(ccc2c2ccc4cc5c(cc4c21)OCO5)OCO3 | 3.71% [at 11.8 µM] (inactive) |
| CCOC(=O)c1cnc2c(cnn2CC)c1NN=C(C)C | -0.615% [at 26.5 µM] (inactive) |
| CCCCC(CC)CN1C(=O)C2C3C=CC(C3)C2C1=O (stereo not given) | 0.261% (inactive) |
| C[N+]1(C)CCCC(OC(=O)C(O)(c2ccccc2)c2ccccc2)C1 (stereo not given) | 1.59% [at 26.5 µM] (inactive) |
| COc1ccc(Nc2ccc(OC)cc2)cc1 | -1.16% (inactive) |
| Oc1cc(O)c(Cl)cc1Cl | -0.0679% (inactive) |
| COC(=O)c1c(C)cc(O)c(C)c1O | -2.08% (inactive) |
| OCCSc1ccccc1 | 0.104% (inactive) |
| CC(C)C(=O)OC/C=C/c1ccccc1 | 0.145% (inactive) |
| Cc1ccc2c(c1)C(=O)c1ccccc1C2=O | -2.23% (inactive) |
| Oc1cn2c(n1)Nc1ccc(Cl)c(Cl)c1C2 | 0.199% [at 11.8 µM] (inactive) |
| CCN1CC(CCN2CCOCC2)C(c2ccccc2)(c2ccccc2)C1=O (stereo not given) | -0.202% [at 26.5 µM] (inactive) |
| CC(O)CN(CCCN(C)C)CCCN(C)C (stereo not given) | -0.582% (inactive) |

| Compound | activation |
| --- | --- |
| CCCCCC#CC(=O)OC | 0.828% (inactive) |
| O=C(NCCc1c[nH]c2ccccc12)c1cccnc1 | 0.793% [at 26.5 µM] (inactive) |
| Cc1c(N=C=O)cccc1N=C=O | 0.172% (inactive) |
| CCCCN(C)C | -0.47% (inactive) |
| NC(=O)NS(=O)(=O)c1ccc(N)cc1 | -0.658% [at 26.5 µM] (inactive) |
| O=[N+]([O-])c1cccc(I)c1 | 0.309% (inactive) |
| On1nnc2ccccc21 | -0.0077% (inactive) |
| C[C@H](O)C(=O)Nc1c(I)c(C(=O)NC(CO)CO)c(I)c(C(=O)NC(CO)CO)c1I | -0.596% [at 26.5 µM] (inactive) |
| CCOC(=O)c1ccccc1 | -1.14% (inactive) |
| CCc1cc(Cc2cc(CC)cc(C(C)(C)C)c2O)c(O)c(C(C)(C)C)c1 | 0.916% (inactive) |
| Clc1ccc(C(Cn2ccnc2)OCc2c(Cl)cccc2Cl)c(Cl)c1 (stereo not given) | 0.0841% [at 26.5 µM] (inactive) |
| C[C@@H]1CN(c2c(F)c(N)c3c(=O)c(C(=O)O)cn(C4CC4)c3c2F)C[C@H](C)N1 | -0.768% [at 11.8 µM] (inactive) |
| O=C(/C=C/c1ccccc1)OCCCc1ccccc1 | -0.127% (inactive) |
| CCO[Si](C)(CCCOCC1CO1)OCC (stereo not given) | -0.555% (inactive) |
| C/C=C(\C)C(=O)OCCc1ccccc1 | 0.284% (inactive) |
| O=C(O)c1cc(Cl)cc(Cl)c1O | 0.892% (inactive) |
| Nc1ncnc2c1ncn2[C@@H]1O[C@H](CO)[C@@H](O)[C@H]1O | -0.148% [at 26.5 µM] (inactive) |
| Nc1ccccc1O | 0.0316% (inactive) |
| O=C(O)C(O)[C@H](O)[C@@H](O)[C@H](O)[C@H](O)CO (stereo not given in full) | 0.061% (inactive) |
| Oc1cccc2[nH]ccc12 | 0.06% [at 26.5 µM] (inactive) |
